IL-1B inflam inh – blocks inflammasome-driven IL-1 beta release; THP-1 LPS/ATP IL-1B secretion, AlphaLISA, 16 h; active compounds read low; activity change, % at 57.5 µM; 360,000 tested, 4.7% active; AID 743279; in the data active means activity change below about -50%; inconclusive means mostly about -30% to -49%
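THP-1 cells pretreated 1 hr with compounds (up to 57.5 uM final), then stimulated with LPS (250 ng/mL final) plus ATP (1.25 mM final); secreted IL-1B measured by AlphaLISA after 16 hr, decreased signal indicating inhibition.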
ALOX12 inh – inhibitors of human 12S-lipoxygenase ALOX12 | P18054 | purified 12hLO, xylenol orange hydroperoxide absorbance | Potency, µM (doses to about 108 µM), for inactives: at the highest dose activity change, negative = inhibition, usual class: inhibitors | 580,000 tested, 1.1% active | AID 1671190; further: potency means the concentration at half of the fitted maximal effect
Target sequence (P18054 whole entry, looked up): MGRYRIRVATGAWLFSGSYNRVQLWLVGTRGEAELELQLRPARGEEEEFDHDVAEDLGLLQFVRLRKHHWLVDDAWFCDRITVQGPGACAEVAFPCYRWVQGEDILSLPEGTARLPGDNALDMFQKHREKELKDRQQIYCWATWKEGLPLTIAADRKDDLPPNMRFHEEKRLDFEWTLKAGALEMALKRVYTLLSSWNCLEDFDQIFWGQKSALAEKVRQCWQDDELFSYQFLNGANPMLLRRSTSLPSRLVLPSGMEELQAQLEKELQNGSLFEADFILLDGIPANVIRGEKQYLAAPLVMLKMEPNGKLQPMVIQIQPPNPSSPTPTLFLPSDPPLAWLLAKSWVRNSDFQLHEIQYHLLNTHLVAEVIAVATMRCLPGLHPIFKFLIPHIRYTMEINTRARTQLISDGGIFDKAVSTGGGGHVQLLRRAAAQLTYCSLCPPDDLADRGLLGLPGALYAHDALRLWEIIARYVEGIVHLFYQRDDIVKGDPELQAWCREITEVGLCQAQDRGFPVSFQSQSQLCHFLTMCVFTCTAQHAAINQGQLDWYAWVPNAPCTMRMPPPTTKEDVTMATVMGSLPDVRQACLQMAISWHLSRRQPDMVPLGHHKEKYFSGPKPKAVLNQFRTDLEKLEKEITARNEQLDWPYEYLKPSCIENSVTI
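Hydroperoxide product was detected by ferrous iron/xylenol orange as the 573 to 405 nm absorbance ratio. Arachidonic acid at 40 uM (final) was turned over for 30 min at room temperature by 150 nM human 12hLO, pH 7.0 Hepes buffer, after 15 min compound preincubation.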
DT40 TDP1 no CPT – qHTS for Inhibitors of human tyrosyl-DNA phosphodiesterase 1 (TDP1): qHTS in cells in absence of CPT; DT40 Tdp1-/- hTDP1 cells, no CPT, ATP luminescence, 48 h; Potency, µM (series often up to 46.2 µM), without a hit: at the top dose activity change, negative = growth inhibition, actives largely listed as inhibitors; 420,000 tested, 15% active; AID 686978, 2013; further: potency means the concentration at half of the fitted maximal effect; nearly all actives have a fitted effect of over 55% in size
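Readout: luminescence from CellTiter-Glo after 30 min in the dark at RT. Cells: DT40 Tdp1-/- with stable hTDP1, 400/well. Exposure: compounds alone, ≥48 hr, 37 °C.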
HT1080 IDH1KD tx – HT-1080 IDH1 knockdown cell toxicity (counter line); AID 686971; 360,000 tested, 2% active; HT-1080 IDH1 knockdown viability, ATP luminescence, 48 h; Potency, µM (highest dose often 46.1 µM), inactives show at the top dose activity, negative = toxicity, most hits filed as cytotoxic;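 further: potency means the concentration at half of the fitted maximal effect; 0% = DMSO wells and -100% = cell-free medium wells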
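HT-1080-IDH1KD cells (IDH1 knocked down), 750/well in RPMI with 5% FBS, treated with compound 48 h at 37 degrees C. Viability by CellTiter-Glo luminescence, normalised to DMSO and no-cell wells; concentration-response curves classed.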
DT40 TDP1 CPT – DT40-hTDP1 cell growth loss with CPT; 420,000 tested, 12% active; chicken DT40 Tdp1-/-;hTDP1 cells + 20 nM CPT, ATP luminescence, 48 h; Potency, µM (top dose mostly 46.2 µM), for inactives: top-dose activity change, negative = growth inhibition, most hits filed as inhibitors; AID 686979; further: potency means the concentration at half of the fitted maximal effect; nearly all actives have a fitted effect of over 55% in size
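Chicken DT40 Tdp1-/- cells complemented with human TDP1, 400 cells/well, exposed to compounds plus 20 nM camptothecin for at least 48 h at 37 C; viability read as ATP content by CellTiter-Glo luminescence.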
HT1080-NT tox – kills 2HG-producing HT-1080-NT fibrosarcoma cells; HT-1080-NT fibrosarcoma viability, CellTiter-Glo ATP luminescence, 48 h; Potency, µM (series often up to 46.1 µM), for inactives: at the highest dose activity, negative = less viability, most hits filed as cytotoxic; 360,000 tested, 1.6% active; AID 686970;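 further: NT is the 2HG producing partner of a matched IDH1 knockdown line; potency means the concentration at half of the fitted maximal effect; 0% = DMSO-treated cells and -100% = media-only wells without cells; nearly all actives have a fitted effect of over 55% in size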
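Viability by CellTiter-Glo luminescence after 48 h compound exposure at 37C of HT-1080-NT cells (750/well, RPMI, 5% FBS). % activity scaled between DMSO wells and medium-only wells, then curve-fitted and categorized by curve class.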
An asterisk follows results filed as active; ? = inconclusive; nt = no result shown; [ ] = another dose, or the depositor's remark. Many of the other results were omitted from the sample, so hits are more common in it than they were. Unless noted, the call rests on the fitted dose curve; in most records, active means well fitted curve in the direction sought with a large enough effect; inconclusive means small, poorly fitted or top-dose-only effect, or another doubt; inactive means no such curve, though single readings can be large; an effect the other way counts as inactive or inconclusive. Unless noted, on the % scale 0 is the no-effect control and ±100 the full control effect.

SMILES	IL-1B inflam inh	ALOX12 inh	DT40 TDP1 no CPT	HT1080 IDH1KD tx	DT40 TDP1 CPT	HT1080-NT tox
CCCCCOc1ccc(C(=O)CCN2CCOCC2)cc1	-18	?	8.2µM*	?	5.8µM*	?
COc1ccccc1NC(=O)c1ccc(Cl)c(S(=O)(=O)N2CCCCC2)c1	4	3%	?	-3%	?	0%
Cc1ccc(C(=O)Cn2c(Br)nc3c2c(=O)n(C)c(=O)n3C)cc1	nt	12%	nt	nt	nt	nt
CC(C)CN(Cc1c(O)ccc2ccccc12)CC(C)C	34	40µM*	?	4%	?	5%
CC(C)(C)c1ccc(C(=O)Nc2ccc(N3CCOCC3)cc2)cc1	?	?	18µM*	?	18µM*	?
O=C(Nc1cccs1)O[C@H]1COCCN(c2nc3ccccc3o2)C1	nt	2%[176 µM]	nt	nt	nt	nt
c1cnc2ccc3ncccc3c2c1	-24	?	-11%	-1%	?	15%
COc1ccc(S(=O)(=O)N2CCCN(CC(=O)Nc3ccc(NC(C)=O)cc3)CC2)cc1	-9	-18%	-26%	3%	4%	4%
CCN(CC)S(=O)(=O)c1ccc2oc(C(=O)N3CCCCCC3)c(C)c2c1	30	0%	9.2µM*	-13%	?	-20%
O=C(Cn1ncc2c3ccccc3n(Cc3ccccc3F)c2c1=O)NC1CCCCCC1	nt	-21%	15µM*	nt	7.3µM*	nt
COc1ccc(/C=C/c2cc(C(F)(F)F)[nH]c(=O)n2)cc1OC	-96*	8.9µM*	-21%	-28%	-6%	-6%
O=C(CSc1nc2ccccc2o1)NCC1CCCCC1	nt	-27%	nt	nt	nt	nt
CCC1(N2CCN(C(=O)c3ccc(N(C)C)cc3)CC2)CCN(C(=O)NC)C1 (stereo unspecified)	nt	18%	nt	nt	nt	nt
Cc1cccc(C)c1NC(=O)CNC(=O)c1cc2cc(Cl)ccc2nc1C	nt	-5%	nt	nt	nt	nt
CCCCCCCCCCOc1ccc(C(=O)OCC(=O)c2ccc(Cl)cc2)cc1	nt	1%	nt	nt	nt	nt
CCCC[n+]1c(C)ccc2ccccc21	nt	nt	16µM*	nt	?	nt
COc1ccc(COC(=O)c2cc([N+](=O)[O-])ccc2N2CCOCC2)cc1F	1	2%	0.012µM*	0.0052µM*	0.023µM*	0.0058µM*
CN(CCO)S(=O)(=O)c1ccc2c(c1)C(=NO)c1cc(S(=O)(=O)N(C)CCO)ccc1-2	-25	-1%	12µM*	-23%	-22%	-13%
CCOC(=O)/C(C#N)=C/C=C1\C=Cc2ccccc2N1CC	?	-2%	23µM*	0%	21µM*	6%
CC(Cc1c[nH]c2ccccc12)NC(=O)CCNc1nc(Cl)nc2nc[nH]c12 (stereo unspecified)	nt	1%	nt	nt	nt	nt
CC(C)CCN(C)[C@H]1C[C@H]2c3[nH]c4ccccc4c3CCN2C[C@H]1[C@H](C)O	nt	14%	nt	nt	nt	nt
CCc1ccccc1NC(=O)CCS(=O)(=O)c1ccc2c(c1)CCN2C(=O)C1CC1	nt	-21%	nt	nt	nt	nt
CC(=O)Oc1cc2c3c(c1)/C(=C1/SC(=S)NC1=O)C(=O)N3C(C)(C)C=C2C	19	35%	-24%	-12%	-11%	-22%

Assay outcomes as filed in PubChem.
